Experimental data: the antibiotic and cytotoxicity screens of Wong et al. (2023)
About 3,300 (8.5%) of roughly 39,000 compounds were called active. This is one part of a sample in which actives are shown more often than they occur.

system: HepG2; assay: cytotoxicity call (relative viability < 0.9); conditions: 10 µM

SMILES | cytotoxicity call
COc1ccc(CN(C)C[C@@H]2OCCCC[C@@H](C)Oc3ccc(NC(=O)Nc4ccc(F)cc4)cc3C(=O)N([C@H](C)CO)C[C@H]2C)cc1 | active
CC(C)NC(=O)N1C[C@H]2[C@H](C(=O)N(C)Cc3ccccn3)CCS(=O)(=O)[C@H]2C1 | inactive
C[C@H](CO)N1C[C@H](C)[C@@H](CN(C)CC2CC2)Oc2c(NS(=O)(=O)c3ccccc3)cccc2C1=O | inactive
C[C@@H]1CN([C@@H](C)CO)C(=O)c2cccc(NS(=O)(=O)c3cn(C)cn3)c2O[C@@H]1CN(C)S(=O)(=O)c1ccc(F)cc1 | inactive
CO[C@@H]1CN(C)C(=O)c2ccc(NS(=O)(=O)c3cn(C)cn3)cc2OC[C@@H](C)N(CC2CC2)C[C@H]1C | inactive
COCCNC(=O)C[C@H]1CC[C@H]2[C@H](COc3ccc(NC(=O)Nc4cccc(F)c4)cc3C(=O)N2C)O1 | inactive
COc1ccc2c3c([nH]c2c1)[C@@H](CO)N(Cc1ccccc1)C[C@]13CCN(CC1)C(=O)Nc1cccc(c1)F | inactive
O.O=C([O-])CC(O)(CC(=O)[O-])C(=O)[O-].[Li+].[Li+].[Li+] | inactive
Nc1ncnc(N[C@H]2CCS(=O)(=O)C2)c1[N+](=O)[O-] | inactive
CCOC(=O)C1=C(C)NC(C)=C(C(=O)OC)C1c1cccc([N+](=O)[O-])c1 (stereo not given) | inactive
COc1cccc(NC(=O)C[C@H]2CC[C@H]3[C@@H](COc4ccc(NC(=O)C5CCOCC5)cc4C(=O)N3C)O2)c1 | inactive
C[N+](C)(C)CCCCNC(=O)[C@H]1C[C@H]2C(=O)N[C@@H](Cc3ccccc3)C(=O)N2[C@H]1c1cccc(OCCO)c1 | inactive
C[C@H]1CCCCO[C@@H](CN(C)Cc2ccccc2)[C@@H](C)CN([C@@H](C)CO)C(=O)c2cc(NC(=O)Nc3cccc4ccccc34)ccc2O1 | active
COc1ccc(CN(C)C[C@@H]2OCCCC[C@H](C)Oc3ccc(NC(=O)Nc4ccc5c(c4)OCO5)cc3C(=O)N([C@H](C)CO)C[C@@H]2C)cc1 | inactive
C[C@H]1CN([C@@H](C)CO)C(=O)c2cc(NS(=O)(=O)c3ccc(F)cc3)ccc2O[C@@H]1CN(C)S(C)(=O)=O | inactive
C[C@H]1CN([C@@H](C)CO)C(=O)Cc2cc(NS(=O)(=O)c3ccccc3)ccc2O[C@H]1CN(C)S(=O)(=O)c1cn(C)cn1 | inactive
C[C@H]1CN([C@@H](C)CO)C(=O)c2ccccc2-c2ccccc2CO[C@@H]1CN(C)C(=O)Nc1ccc(F)cc1 | inactive
O=C(C[C@@H]1CC=CCCC(=O)OC[C@@H](Cc2c[nH]c3ccccc23)NC1=O)N[C@@H](CO)Cc1ccccc1 | inactive
C[C@H]1CN([C@@H](C)CO)C(=O)c2cc(NC(=O)Cn3cnnn3)ccc2O[C@@H]1CN(C)S(=O)(=O)c1ccccc1 | inactive
CNC[C@@H]1Oc2ccc(NC(=O)Cn3cnnn3)cc2C(=O)N([C@H](C)CO)C[C@@H]1C | inactive
COCC(=O)N1C[C@H](C)[C@H](OC)CN(C)C(=O)c2cc(NC(=O)c3ccc(OC)cc3)ccc2OC[C@H]1C | inactive
C[C@@H]1CN([C@H](C)CO)C(=O)c2cc(NC(=O)Nc3ccccc3)ccc2O[C@@H](C)CCCCO[C@H]1CN(C)Cc1ccc2c(c1)OCO2 | inactive
O=C(C[C@@H]1CC[C@@H](NS(=O)(=O)c2ccccc2F)[C@@H](CO)O1)NCCCN1CCOCC1 | inactive
C[C@@H]1CN([C@H](C)CO)C(=O)Cc2cc(NC(=O)CCC(F)(F)F)ccc2O[C@@H]1CN(C)Cc1ccc(C(=O)Nc2ccccc2N)cc1 | inactive
COc1ccc(NC(=O)Nc2ccc3c(c2)C(=O)N([C@@H](C)CO)C[C@@H](C)[C@@H](CN(C)C(=O)Nc2cccc4ccccc24)OCCCC[C@H](C)O3)cc1 | inactive

SMILES | cytotoxicity call
COc1ccc(S(=O)(=O)Nc2ccc3c(c2)C(=O)N([C@@H](C)CO)C[C@@H](C)[C@@H](CN(C)C(=O)Nc2cccc4ccccc24)OCCCC[C@H](C)O3)cc1 | inactive
COc1ccc(S(=O)(=O)Nc2ccc3c(c2)C(=O)N([C@H](C)CO)C[C@@H](C)[C@@H](CN(C)S(=O)(=O)c2cccs2)O3)cc1 | inactive
Cc1cc(C(=O)Nc2cccc3c2O[C@@H](CN(C)S(=O)(=O)c2cccs2)[C@@H](C)CN([C@H](C)CO)C3=O)n(C)n1 | inactive
COc1ccc(S(=O)(=O)N(C)C[C@H]2OCCCC[C@H](C)Oc3ccc(NS(=O)(=O)c4ccc(Cl)cc4)cc3C(=O)N([C@H](C)CO)C[C@@H]2C)cc1 | active
Cc1ccc(S(=O)(=O)N(C)C[C@@H]2Oc3ccc(NC(=O)CCN4CCOCC4)cc3CC(=O)N([C@@H](C)CO)C[C@H]2C)cc1 | inactive
C[C@H](CO)N1C[C@H](C)[C@@H](CN(C)Cc2ccc(F)cc2)Oc2cc(C#CC(C)(C)O)ccc2S1(=O)=O | inactive
C[C@@H]1CCCCO[C@H](CN(C)S(=O)(=O)c2cn(C)cn2)[C@@H](C)CN([C@H](C)CO)C(=O)c2cc(NC(=O)c3ccncc3)ccc2O1 | inactive
C[C@@H]1CN([C@H](C)CO)C(=O)c2cccc(NC(=O)Nc3ccc(C(F)(F)F)cc3)c2O[C@H]1CN(C)Cc1ccc(Cl)c(Cl)c1 | inactive
C[C@@H]1CCCCO[C@H](CN(C)C(=O)Nc2ccc(C(F)(F)F)cc2)[C@@H](C)CN([C@@H](C)CO)C(=O)c2cc(NC(=O)Nc3ccccc3)ccc2O1 | active
COCCOC(=O)N1C(=O)[C@@]2(c3cc(C#CC4=CCCCC4)ccc31)[C@H](C(=O)N1CCN(c3ncccn3)CC1)[C@H]1C(=O)O[C@H](c3ccccc3)[C@H](c3ccccc3)N1[C@@H]2c1ccc(O)cc1 | inactive
C[C@@H]1CN([C@H](C)CO)S(=O)(=O)c2ccc(C#CC3(O)CCCC3)cc2O[C@H]1CN(C)C(=O)Nc1ccccc1 | inactive
C[C@H](CO)N1C[C@H](C)[C@H](CN(C)Cc2ccc(Cl)c(Cl)c2)Oc2ccc(NC(=O)CCC(F)(F)F)cc2CC1=O | inactive
C[C@@H]1CCCCO[C@@H](CN(C)C(=O)Nc2cccc3ccccc23)[C@@H](C)CN([C@@H](C)CO)C(=O)c2cc(NC(=O)c3ccccc3)ccc2O1 | inactive
CCC[C@@]1(CCc2ccccc2)CC(=O)[C@@H]([C@H](CC)c2cccc(NS(=O)(=O)c3ccc(C(F)(F)F)cn3)c2)C(=O)O1 | inactive
C[C@@H]1CN([C@@H](C)CO)C(=O)CCCn2cc(nn2)CO[C@H]1CN(C)S(=O)(=O)c1ccc(Oc2ccccc2)nc1 | inactive
C[C@H]1CN([C@@H](C)CO)C(=O)c2cc(C#Cc3ccc(F)cc3)cnc2O[C@H]1CN(C)CC1CCOCC1 | inactive
C[C@@H]1CCCCO[C@H](CN(C)Cc2ccc(C(=O)O)cc2)[C@@H](C)CN([C@H](C)CO)C(=O)c2cc(NC(=O)c3ccccc3)ccc2O1 | inactive
COc1cc2c(cc1OC)CN(C[C@H]1C[C@H](c3ccccc3)O[C@H](c3ccc(NC(=O)CCCCCCC(=O)NO)cc3)O1)CC2 | active
C[C@H](NC(=O)c1c(N)nn2cccnc12)c1cc2cccc(C#Cc3cnn(C)c3)c2c(=O)n1-c1ccccc1 | active
CCC1(O)CC2CN(CCc3c([nH]c4ccccc34)C(C(=O)OC)(c3cc4c(cc3OC)N(C=O)C3C(O)(C(=O)OC)C(OC(C)=O)C5(CC)C=CCN6CCC43C65)C2)C1.O=S(=O)(O)O (stereo not given) | active
C[C@H](CO)N1C[C@H](C)[C@@H](CN(C)C(=O)Nc2ccccc2)Oc2ccc(NS(=O)(=O)c3cn(C)cn3)cc2C1=O | inactive
Cc1ccc(S[C@]2(C(=O)NCCCN(C)C)CC(=O)N(Cc3cc(C(F)(F)F)cc(C(F)(F)F)c3)[C@@H]2c2ccc(CO)cc2)cc1 | inactive
C[C@H](CO)N1C[C@H](C)[C@H](CN(C)Cc2ccc(Oc3ccccc3)cc2)Oc2ccc(NC(=O)Cc3cn(C)c4ccccc34)cc2CC1=O | active
CC(C)(C)c1cc(NC(=O)Nc2ccc(-c3cn4c(n3)sc3cc(OCCN5CCOCC5)ccc34)cc2)no1 | active
C[C@@H](O)c1nnc(N)[nH]1 | inactive
